# Several values for one entry are separate records, joined by “and”; a condition that tells them apart may be missing. Equal entries are not always repeated. For some assays here: Entries with a potency or affinity are not part of this list. Activity calls are given as the source filed them. Unless noted, the rule behind the calls is not given here.
# Experiments:
# [1] = polyglutamine-triggered caspase-3 activation inhibitors, cell-based (AID 1583); details: polyglutamine-induced caspase-3 activation, cell assay; stronger effect = higher value;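 tested at 10 µM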
# [2] = suppressors of polyQ aggregation in yeast, 75Q-TubU reporter (AID 1593); details: Yeast 75Q polyglutamine aggregation reporter
# [3] = rescue of polyQ-huntingtin neuronal dysfunction in worms, whole organism, C. elegans mechanosensory neurons, N-terminal huntingtin (AID 1599); details: touch response, stronger effect = higher value
# [4] = inhibitors of mitochondrial cytochrome c release, biochemical, purified mitochondria (AID 1603); details: stronger effect = lower value;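 note: mouse liver mitochondria challenged with calcium chloride; signal normalized to the plate average as 100%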
# [5] = inhibitors of polyQ protein aggregation (AID 1604); details: polyglutamine-induced protein aggregation inhibition assay; stronger effect = higher value; tested at 2.5 µM
# [6] = enhancers of glutamate uptake in motor neurons, MN-1 cell line (AID 1612); details: MN-1 motor neuron cells, stronger effect = higher value;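 note: tested at 1 µM final; 0% = mean of DMSO vehicle wells on each plate; positive means more glutamate uptake than control and negative means less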
# [7] = suppressors of polyglutamine aggregation in yeast, 75Q-TubH (AID 1616); details: S. cerevisiae 75Q-TubH polyglutamine aggregation suppression; stronger effect = higher value
# [8] = circadian clock period modulators, cell-based, LOPAC library, luminescence reporter (AID 2774); details: circadian reporter cells, at 7 µM, actives lie on both sides;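 note: values are relative to mean of DMSO wells on each plate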
# [9] = test system: Hepatitis C virus NS3 helicase; assay: HCV NS3 helicase inhibitors, primary screen, biochemical, fluorescence polarization, LOPAC1280 library (AID 687035; in the data active = inhibition above about 37%); details: Purified HCV NS3 helicase, Cy5-dT15 ssDNA binding fluorescence polarization; stronger effect = higher value; concentration not given here
# [10] = Cy5 fluorescence quenching or enhancement artefacts, artefact control for HCV NS3 helicase inhibitor project, biochemical, LOPAC1280 (AID 687037); details: Cy5-DNA-NS3h complex fluorescence interference counterscreen
# [11] = Cy5 fluorescence interference with SSB-bound oligo, artefact control for HCV NS3 helicase inhibitor project, biochemical, NIH Clinical Collection, E. coli SSB (AID 743268)
# [12] = test system: Hepatitis C virus NS3 helicase; assay: HCV NS3 helicase inhibitors, primary screen, biochemical, fluorescence polarization, NIH Clinical Collection (AID 743270); details: NS3 helicase binding to Cy5-dT15 DNA, stronger effect = higher value, concentration not given here
# [13] = molecular target: Single-stranded DNA-binding protein (Escherichia coli (strain K12)) (UniProt P0AGE0); assay: E. coli SSB displacement from DNA, counter-screen for HCV NS3 helicase inhibitor project, biochemical, fluorescence polarization, NIH Clinical Collection (AID 743271; in the data active = inhibition above about 28%); details: stronger effect = higher value, concentration not given here
# [14] = fluorescence interference in NS3h assay format, artefact control for HCV NS3 helicase inhibitor project, biochemical, NIH Clinical Collection (AID 743272); details: fluorescence interference counterscreen, stronger effect = lower value;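 note: HCV NS3 helicase with a Cy5 labelled single stranded DNA probe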
# [15] = phospholipid biosynthesis inhibitors in animal cells, primary screen, cell-based, LOPAC library, screen 4 (AID 1347384); details: phospholipid biosynthesis inhibition screen, at 10 µM
# [16] = HDN33 neuroblastoma growth inhibition, cell-based, chromothripsis tumors, cisplatin or BGB combos (AID 1671450; in the data active = inhibition above about 80%;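 note: cells exposed to compound for four days; 0% = vehicle DMSO and 100% = cell killing by high DMSO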); details: HDN33 neuroblastoma cells, stronger effect = higher value
# [17] = HTB85 osteosarcoma cell growth inhibition, synergistic combos for chromothripsis tumors, BGB or cisplatin IC20 combos (AID 1671453; in the data active = inhibition above about 80%;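 note: cells exposed for 96 hours before readout; 0% = vehicle DMSO and 100% = high DMSO killing control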); details: HTB85 osteosarcoma cells, drug combinations, stronger effect = higher value
# [18] = MDA-MB-436 breast carcinoma cell growth inhibition, synergistic combos for chromothripsis tumors, BGB or cisplatin combos (AID 1671458); details: MDA-MB-436 breast carcinoma growth inhibition, drug combinations, stronger effect = higher value;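 note: cells exposed for 96 hours; 0% = vehicle DMSO and 100% = killing by high DMSO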
# [19] = growth inhibition of BT084 medulloblastoma cells, cell-based, ICGC_MB145, cisplatin and BGB IC40 combos (AID 1671461; in the data active = inhibition above about 80%;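 note: cells exposed to drugs for 96 hours; 0% = vehicle DMSO and 100% = high DMSO full killing control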); details: drug combinations, stronger effect = higher value
# [20] = growth inhibition of RCMB18 medulloblastoma cells, cell-based, cisplatin and BGB IC40 combos (AID 1671462; in the data active = inhibition above about 80%;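 note: cells exposed to compound for four days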); details: stronger effect = higher value
smiles,measurement,setting,value
CCCC(CCC)C(=O)O,inhibition,[1],28.5%
same,score,[2],1.39
same,rescue above control,[3],2.58
same,cytochrome c release ratio,[4],0.86
same,inhibition of aggregation,[5],40.9%
same,glutamate uptake change,[6],-8.08%
same,aggregation suppression score,[7],0.716
same,period change,[8],0.1 h (inactive)
same,inhibition,[9],0% (inactive)
same,fluorescence ratio (interference),[10],1 (inactive)
same,fluorescence ratio,[11],1.04 (inactive)
same,inhibition,[12],-1.36% (inactive)
same,inhibition,[13],-1.24% (inactive)
same,fluorescence ratio,[14],0.99 (inactive)
same,outcome,[15],inactive
same,inhibition,"[16]; BGB combo, at 5 µM",-30.6% and 8.86%
same,inhibition,[16]; at 0.5 µM,-23.5% (inactive) and 13.8% (inactive)
same,inhibition,"[16]; cisplatin combo, at 5 µM",-2.31% and 15.6%
same,inhibition,"[16]; measured here: with BGB IC20 combination, at 0.5 µM",-33% and 14.7%
same,inhibition,"[16]; measured here: with cisplatin IC20 combination, at 0.5 µM",0.437% and 10.4%
same,inhibition,"[16]; single agent, at 5 µM",-20.1% and 11%
same,inhibition,[17]; at 0.5 µM,-8.02% (inactive) and 3.4% (inactive)
same,inhibition,"[17]; measured here: with BGB IC20, at 0.5 µM",-18.9% and -3.5%
same,inhibition,"[17]; measured here: with BGB IC20, at 5 µM",53.9% and 3.4%
same,inhibition,"[17]; measured here: with cisplatin IC20, at 0.5 µM",-4.12% and 2.48%
same,inhibition,"[17]; measured here: with cisplatin IC20, at 5 µM",-47.8% and -2.5%
same,inhibition,"[17]; single agent, at 5 µM",-17.1% and 13.4%
same,inhibition,[18]; at 0.5 µM,-30.4% (inactive) and 1.93% (inactive)
same,inhibition,"[18]; measured here: BGB combination, at 0.5 µM",-29.6% and 4.62%
same,inhibition,"[18]; measured here: BGB combination, at 5 µM",-20.8% and 1.95%
same,inhibition,"[18]; measured here: cisplatin combination, at 0.5 µM",-40.6% and 3.21%
same,inhibition,"[18]; measured here: cisplatin combination, at 5 µM",-25.9% and 1.52%
same,inhibition,[19]; at 0.5 µM,-33.9% (inactive) and -3.36% (inactive)
same,inhibition,"[19]; cisplatin combination, at 0.5 µM",-10.5% and -11.6%
same,inhibition,"[19]; cisplatin combination, at 5 µM",-5.4% and -1.37%
same,inhibition,"[19]; measured here: BGB IC40 combination 0.05 uM, at 0.05 µM",-20.5% and -59.5%
same,inhibition,"[19]; single agent, at 5 µM",-18.9% and -8.84%
same,inhibition,[20]; at 0.5 µM,-2.59% (inactive) and -3.82% (inactive)
same,inhibition,"[20]; cisplatin combo, at 5 µM",-12% and -15.7%
same,inhibition,"[20]; measured here: BGB IC40 combination, at 0.05 µM",-2.36% and -1.73%
same,inhibition,"[20]; measured here: combination with cisplatin, at 0.5 µM",10.5% and -4.92%
same,inhibition,"[20]; single agent, at 5 µM",-25.2% and -0.151%
CC(C(=O)O)c1cccc(C(=O)c2ccccc2)c1 (stereo unspecified),inhibition,[1],-50.9%
same,score,[2],1.03
same,rescue above control,[3],17.1
same,cytochrome c release ratio,[4],1.12
same,inhibition of aggregation,[5],74.7%
same,glutamate uptake change,[6],-7.92%
same,aggregation suppression score,[7],0.564
same,period change,[8],-0.125 h (inactive)
same,inhibition,[9],-5% (inactive)
same,fluorescence ratio (interference),[10],1 (inactive)
same,inhibition,[12],-1.36% (inactive)
same,inhibition,[13],1.05% (inactive)
same,fluorescence ratio,[14],0.96 (inactive)
same,outcome,[15],inactive
